Measured values as given in the supplement of paper PMC10681739.
± gives the standard deviation of the averaged measurements. In all, about 4,100 sequences were measured (“arbitrary fluorescence units”: median about 780, highest 2% from about 22,000 on). Many of the other results were omitted from the sample, so the highest values are more common in it than they were.

Biological target: T1, ETS1 (UniProt P14921)
T1 sequence: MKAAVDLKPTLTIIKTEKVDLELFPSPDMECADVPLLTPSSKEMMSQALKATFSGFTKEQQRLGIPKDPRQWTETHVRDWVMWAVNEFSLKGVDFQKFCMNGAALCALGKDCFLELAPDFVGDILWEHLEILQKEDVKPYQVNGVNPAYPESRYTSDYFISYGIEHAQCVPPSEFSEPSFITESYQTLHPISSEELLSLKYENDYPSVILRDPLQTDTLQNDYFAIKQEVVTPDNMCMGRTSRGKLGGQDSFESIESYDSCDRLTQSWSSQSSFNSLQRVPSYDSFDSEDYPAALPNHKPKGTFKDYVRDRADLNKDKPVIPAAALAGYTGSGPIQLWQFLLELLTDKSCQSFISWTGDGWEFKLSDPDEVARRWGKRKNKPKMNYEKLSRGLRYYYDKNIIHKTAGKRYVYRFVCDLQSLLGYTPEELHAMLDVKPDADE
Test: ETS1 binding intensity (PBM fluorescence), ETS1 alone (arbitrary fluorescence units); higher = stronger binding
Settings: ETS1 concentration 1 nM; RUNX1 concentration 0 nM
Method: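 gcPBM on 36-bp genomic-derived probes (partner site mutated) containing one ETS1 site and no RUNX1 site. Recombinant human ETS1 (1 nM) was incubated alone or with RUNX1 (25 nM) and detected by anti-ETS1 antibody fluorescence. Values are medians over 4 replicate spots (not normalised). The probes sit in constant array flanks that are not printed.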

Sequence | ETS1 binding intensity
AACATCCGGTTCCCGGTTCTGCCCCCTACCCCAGCT | 49100
CACTTCCTGCCCTCTTCCACTTTCAAAATCACATCA | 31900
TGAGGTGCTAAAGCACCAAGCACTTCCTGCTGTTAG | 3380
CAGATTTCCGGCTTCTGAGGAGCTGCCCTACCCCAG | 38200
AAATCAAAACCCCAATCAGATACCACTTCCTGCCCA | 2350
GGGGACCGGAAAGGGAGGGGTGGGCCGTAGGCGCCG | 4430
TCAGGAGCCACGGACGGGCGGGGCTTCCGGGAGCAA | 1170
CCAGACCCGGCGGAACTACCGTGCCCTCAAGGCAGC | 477
TTTTTTCCGCCTGTAGGGTCACATTGGGGTTGATTG | 2790
AAGCTTCCTGGCCCTTTAAAAATGGAGGTTCCGCAC | 4840
GCCGCTGGGTAGGCGGAAGTAGCCGCTGGCATGGCA | 2800
TACCGGCGTTAATATAGTAAGGGCGGAAGTTCTCCT | 1190
CTTACTATATTAACGCCGGTACACATCCGCCCGACA | 1800
GGCGGCTGTGAGCGCAAAACCCAAAACTTCCGATGG | 452
CCGACCCCAGCTTCCCGGGGTTGAGGCCCTGCCTCC | 462
CGAAGAGGAAACAAAGAAAGGTGCTGTTCTGGCGCC | 506
CGGAGCCCAACGACCGGCACTTCCGGGGGGCGGGTG | 5010
TTGCTCCCGGAAGCCCCGCCCGTCCGTGGCTCCTGA | 1350
CCCCGTTACGCCCATCCGGCTCCCGAATAGGGCGTC | 2610
CCATTCCTACGGCCTTCATTGCTGCATCCGGTGGAG | 2480
AACTTCCTTCCCGAGAGCCTGAAGCAGCCGTAGGCC | 9120

Sequence | ETS1 binding intensity
CGGGAGCGGCCGAAGTGACGACTTCCGGGATGCTCC | 7380
TCCCCACACTTCCGGCCCCGCGCGCACAGCCGCACC | 25400
CTTCTACTTCCTGCCCCGCCCCCAGCTGTGCTCACA | 17900
CGGCCGCCGTTTAGGGCGGCCCCGGAAGCGGGGCGC | 531
TGCGCTCGATTGTGAGCGGGGGCGGAAAGAGGCGCC | 471
CTTCCTTCCCTTCCTTCTGCTCCCTCCCAGAGCCGC | 852
TCCGTGAGGTGCAGCAGGTCGGTAGGCGGGAAATGG | 378
TCTGTCGCACATCCGGTGTGAGCTTCGGGGCGGTGG | 22500
GGGGCAGGAAGTGGAGGTTTGAAGTGCTTTAGAGTA | 7390
CCGCTTCCGGCCTTCGCCCGGCTTAGCCGCGTCGCA | 34700
CACTTCCTGTCAAAGCCAGTTCCTTAGCCGCTTAGG | 45000
GAAGAGACTCCCGCCACCTTGGCCGTTTCCCCTGAT | 318
CACTTCCTCCTCGGGGGCCTCAGAAAATCACAGGGC | 13200
GGTCACTTCGGCCCAGAGGCCCGCTCTTCCGCTGAG | 564
ATGAGCTATTTCCTGCCTTGTTGTCAGAGCCAGACT | 23500
AGTTTCCTGAACTCAGAGCACAGTTCTGGTGCAGAA | 6300
CCCGGAGGACGTCCGGCCTCTGTGAGCCGCCACCTT | 4500
GGTGACGTCAACGCGTTCACCAGCCCGGAAGTGCGC | 1230
GTGATAAGAACGACAGGCCACTTCCCAAAGATCAAA | 531
CCCCTCACTTCCCTCAACCCTTCCCATAAACTGGGA | 1620
TTGCATGTAGTTTAGGCTGTAGTTTCCTCCTGTAGT | 534

Sequence | ETS1 binding intensity
CGAGAACGGCGCCACTGAGGAACCGGAAACAAGCCA | 3230
CCGAGCGCACCAGCTCCCGCGCGTGGTTCCGCCGCT | 324
GTGGGGCGGGCTTCCGGCGCTCCCACCGTGAGCCGA | 8140
AGCCGCCACTTCCTGTCTCTGAGGGTGCATGCTCTT | 36000
TCTCCCTGCCCGCGAGTCAAAGCCACTTCCTTTTCC | 917
TCGGGCTGCCGAAGAGCAGCTATTTCCTGTCTGCAC | 5010
AGAAAACTACATTCAATTCTCTTTACACAGGATGTT | 661
CCGCGAACAGCAGAATTCCCGCCTTCCGCAGCCCGG | 480 ± 6.2
TATCAGCTTCCGACGTGCCCCTCGGTATCTGGACTA | 1600
CACCTGACTACAAGGCACACGAACATCCTTATCACA | 655
TTCAGGTGACTTCCGGCCGGACCTCTGAGGACGCGG | 24100 ± 4200
TTTCACTTCCGGCATGTTTTTCACCTACAGGGATAT | 35500
ACACCGTGCTTTTCGGTTCCCGGAAGTCCTTCAGGC | 1560
ACAGAGGTGCTACCCCAAGGACCGGAAGCAGAGACC | 3940
GTCACTGTCGTATTTACTTTAGCTTCCTGTTCATCC | 1880
GGCTGCGACTTCCGGACTGCTCCTGGCCGCTGGGGG | 22900 ± 1200
TGACATTTCCGGCCCCACCTCGGCCTGCAGCGCCGC | 40200
TGCGCCAGCGGGAGGGAGCAGTTCCGGGTACGGTGC | 563
CGCCCCGGCAGCCGCCCACGTCCGGGGGCCAGGCCT | 802
GCAGAGAGGAAGTGTGGGGGTGGAGGAGGCCGAAGA | 1840
GCCCACGCCGCTGGGAGGTGAGACTGAAGGAAGCAC | 402

Sequence | ETS1 binding intensity
CTGCCAGAGCACACAGTTTGCACTTCCGGGGCGGGC | 2710
GTGGCTGTCGTTGAACTGACTCTCGGGTTTCCGCTC | 606
TGCTTCCGGCGGGCGCTTGCTCCCCGAGGTCGGCAA | 24800
CTAGCTGTGGACAGGAAACGAGTGGATTTTGTGATC | 3740
CTTGGGGTCCCCTCGGGTGGTGGCAGGATGTAGGTA | 480
CTTTTTGATTTCCTCAAGCATCCCAGAAATACACAG | 2020
GGGACTGCAGTCCCGGGGAGCGCACCGGAAGTTCTC | 4610
GCGCACTTCCGGGCTGGTGAACGCGTTGACGTCACC | 35400
AGCTTCCGAGTCTGTTGTGGAGTGGGAACAGCGACT | 2510
CCAACGAGCACTTCCGCTTCCCGAAGCTCCAGCGGC | 27700
TACTCTAAAGCACTTCAAACCTCCACTTCCTGCCCC | 2240
GAGGGCTGCTTCCTGCTCTGTGGAGGCCGCTGAGGG | 6710
TGGCCTCTTCGGCCCTGGCCTTGACTTCCTTTCCTC | 362
CTGTCTGCTTCCCGTGGCCAGCCCTGATCGCGGCCC | 953
CCGCGTCCTCAGAGGTCCGGCCGGAAGTCACCTGAA | 8340 ± 1500
CCTGGGGGGCCGGAAGCCCCGCTTCGGCCCCAGCCC | 2820
CCAACAGCAGCGCTACTCCCGGCCGCTTCCGCCTGG | 748
CCGGTCGGGGCTGCAGCCGCTTCCGGAGCCGCGGGC | 3060
